# Results from paper PMC4552634, “A New Set of Chemical Starting Points with Plasmodium falciparum Transmission-Blocking Potential for Antimalarial Drug Discovery” (PLoS ONE, 2015).
# Hit rate of the full screen: of about 13,000 compounds, about 3,200 (25%) showed an effect of 50% or more. Some of the results follow.
# Tested on: P. falciparum stage V gametocytes
# Parameters: BacTiter-Glo ATP luminescence viability of purified stage V gametocytes in 384-well plates, per cent inhibition versus DMSO
# Conditions: 48 h, 5 µM; inhibitor
row,SMILES,% Inhibition
1,CN(/N=C/C=C/c1ccc(Cl)cc1)c1nc(NCCc2ccc(O)cc2)nc(N2CCNCC2)n1 [TCMDC-138546],80.85%
2,CCC(Cc1cnc2nc(N)nc(N)c2n1)c1ccc(C(=O)N[C@@H](CCC(=O)O)C(=O)O)cc1 (stereo partly drawn) [TCMDC-137768],-32.96%
3,O=C(Nc1cccc(CCNCc2ccccc2)c1)Nc1cccc2ccccc12 [TCMDC-141912],-6.517%
4,CC(CN(C)C)C(=O)Nc1ccc(-c2ccc(-c3nc4ccccc4[nH]3)cc2)cc1 (stereo not drawn) [TCMDC-137108],88.79%
5,Cn1c(Cc2ccccc2)nnc1Sc1ccc(C#N)c([N+](=O)[O-])c1 [TCMDC-135608],73.99%
6,O=C(/C=C/c1ccccc1)N1CCOC(CCN2CCC(c3ccccc3)CC2)(c2ccc(Cl)c(Cl)c2)C1 (stereo not drawn) [TCMDC-135350],15.63%
7,O=C(CCc1cnc[nH]1)Nc1ccc(-c2ccc(-c3nc4ccccc4[nH]3)cc2)cc1 [TCMDC-132156],-24.85%
8,Cc1cc(-c2cccc3c(C(=O)N4CCc5cc6nccc(N7CCN8CCC[C@H]8C7)c6cc54)cccc23)cc(C)n1 [TCMDC-139793],31.07%
9,O=S(=O)(Nc1ccc2nccc(N3CCNCC3)c2c1)c1ccc2oc3ccccc3c2c1 [TCMDC-139406],-1.818%
10,NC1CCCN(Cc2cccc(-c3cccc(-c4nc5ccccc5[nH]4)c3)c2)C1 (stereo not drawn) [TCMDC-133877],56.31%
11,COc1ccc2nccc([C@@H](O)CN3CCC(NCCOc4cccc(C(F)(F)F)c4)CC3)c2c1 [TCMDC-140507],58.71%
12,Cc1ccccc1NC(=O)NC1CCN(CCCCCNC(=O)/C=C/c2ccc(Cl)c(Cl)c2)CC1 [TCMDC-135701],-65.25%
13,O=C(N[C@H]1CCN(Cc2ccc(OC3CCN(Cc4ccccc4)CC3)c(Cl)c2)C1)c1ccc(Cl)c(Cl)c1 [TCMDC-140277],30.17%
14,COc1ccccc1CN1CCC(NC(=O)c2ccc(-c3ccc(N(C)C)cc3)s2)CC1 [TCMDC-134357],85.69%
15,O=C(c1cccc(-c2ccc(-c3nc4cc(F)ccc4[nH]3)s2)c1)N1CCCCC1CN1CCC(O)C1 (stereo not drawn) [TCMDC-132343],-28.04%
16,Cc1ccc(F)c(OC2CCN(c3ccc(C(=O)NC4CC4)cn3)CC2)c1 [TCMDC-134036],27.07%
17,CN1C(=CC(=O)NC(=O)c2ccccc2)C(C)(C)c2ccccc21 [TCMDC-136649],14.63%
18,CC(Oc1ccc(Cl)cc1)C(=O)NCCC1CCN(CCCCCNC(=O)/C=C/c2ccc(Cl)c(Cl)c2)CC1 (stereo not drawn) [TCMDC-140003],96.79%
19,COc1ccc2nccc([C@@H](O)CN3CCC(NCc4ccc5c(c4)NC(=O)CS5)CC3)c2n1 [TCMDC-141173],12.99%
20,CCN(CC)CCN(Cc1ccc(-c2ccc(C(F)(F)F)cc2)cc1)C(=O)Cn1c(CCc2ccc(F)c(F)c2)nc(=O)c2ccccc21 [TCMDC-140948],78.31%
21,O=C(NCC(CCN1CCC(c2c[nH]c3ccccc23)CC1)c1ccccc1)Nc1ccc(Cl)c(Cl)c1 (stereo not drawn) [TCMDC-139626],1.901%
22,CCCN1CCC(c2c[nH]c3ccc(NC(=O)Nc4cccc(Cl)c4Cl)cc23)CC1 [TCMDC-139182],-83.82%

row,SMILES,% Inhibition
1,O=C(Nc1ccsc1C(=O)NC1CCCCC1)c1ccc(F)cc1 [TCMDC-123789],-7.21%
2,CCCCCN1CCC(NS(=O)(=O)c2cccc(C(=O)Nc3ccc(C(F)(F)F)cc3)c2)C1 (stereo not drawn) [TCMDC-132486],-23.98%
3,CCCCCCc1cnc2nc(N)nc(N)c2c1C [TCMDC-138065],8.256%
4,O=C(Nc1ccc(-c2ccc(-c3nc4ccccc4[nH]3)cc2)cc1)Nc1ccc(Cl)c(Cl)c1 [TCMDC-133279],-60.39%
5,Cc1cc(N/N=C/c2cccc([N+](=O)[O-])c2)c2ccccc2n1 [TCMDC-123977],89.22%
6,Cc1cc(NN=Cc2ccccc2Cl)c2ccccc2n1 [TCMDC-142059],-35.38%
7,O=C(Nc1cccc(CN2CCN(Cc3ccc(O)cc3)CC2)c1)c1ccc(Cl)c(Cl)c1 [TCMDC-134619],-11.77%
8,Cc1ccc(C)c(NC(=O)NC2CCN(c3ccnc(Nc4ccc(F)cc4)n3)C2)c1 (stereo not drawn) [TCMDC-133601],-9.129%
9,O=C1CN(C(=O)CCC2CCCC2)C(c2ccc(F)cc2)c2cc(F)ccc2N1 (stereo not drawn) [TCMDC-124463],-48.27%
10,COc1cc(COc2c(C)nc(N)nc2N)cc(OC)c1OC [TCMDC-131346],7.837%
11,Br.CC[C@H]1CN2CCc3cc(OC)c(OC)cc3[C@@H]2C[C@@H]1CC1=NCCc2c1[nH]c1ccc(OCc3ccccc3)cc21 [TCMDC-137627],69.01%
12,NC(N)=Nc1nc(-c2cccc(NC(=O)C(F)(F)F)c2)cs1 [TCMDC-137441],-3.219%
13,Cc1cc(=O)c(-c2ccc(OCCSc3ccc(C(F)(F)F)cn3)cc2)c(C)[nH]1 [TCMDC-135289],67.89%
14,Cc1cc2nc(-c3ccc(C(=O)NC4CCN(Cc5ccccc5)CC4)cc3)[nH]c2cc1C [TCMDC-140428],-59.23%
15,Cc1cccn2c(=O)c3cc(C(=O)NC4CCCCC4)c(=N)n(CCCn4ccnc4)c3nc12 [TCMDC-125136],14.71%
16,COc1cc(NC(=O)/C=C/c2cccc3ccoc23)ccc1OCCN(C(C)C)C(C)C [TCMDC-139958],3.846%
17,CCc1c(CCNCCCCCCNCCc2ccc(OC)cc2)ccc(OC)c1OC [TCMDC-132050],110.1%
18,Ic1cc(CNC2CCCCC2)ccc1OCc1cccc(COc2ccc(CNC3CCCCC3)cc2I)c1 [TCMDC-137261],115.7%
19,Cc1nnc2c(NC(=O)/C=C/c3ccc(OC(F)(F)F)cc3)cc3cc(Cl)ccc3n12 [TCMDC-135918],-12.77%
20,CCOC(=O)CNC(=O)N1CCN(C(=O)NCC(=O)OCC)CC1 [TCMDC-138998],-3.887%
21,CCOC(=O)CCCOc1c(OC)cc(Cc2cnc(N)nc2N)cc1OC [TCMDC-137899],-8.343%
22,CCC(CCON1C(N)=NC(N)=NC1(C)C)c1ccc(Cl)c(Cl)c1 (stereo not drawn) [TCMDC-131702],42.49%

row,SMILES,% Inhibition
1,NC(=O)c1cccc(C(=O)Nc2cccc(-c3csc(-c4nc5ccccc5[nH]4)c3)c2)c1 [TCMDC-132399],-9.606%
2,COc1ccc2nccc(N3CCC(NCCNCc4ccc5c(n4)NC(=O)CO5)C3)c2n1 (stereo not drawn) [TCMDC-134548],51.99%
3,O=C(Nc1cccc(-c2ccc(-c3nc4ccc(C(F)(F)F)cc4[nH]3)cc2)c1)c1cccnc1 [TCMDC-136930],51.27%
4,Brc1cnc(NC2=NCCN2)c(Br)c1 [TCMDC-131680],12.04%
5,CC(=O)Nc1ncc(C(=O)Nc2cccc(-c3ccc(-c4nc5ccc(F)cc5[nH]4)cc3)c2)s1 [TCMDC-136916],-12.2%
6,CCC[C@@H]([C@@H](CC1CCCCC1)C(=O)N[C@H](C(=O)Nc1nccs1)C(C)(C)SCCOCCOCC)N(O)C=O [TCMDC-137777],29.4%
7,COc1ccc(NC(=O)c2ccc(Br)c(C)c2)cc1N1CCN(CCCCc2ccccc2)CC1 [TCMDC-139035],-7.283%
8,COc1ccc(-c2cnc(NCc3ccccc3)nc2)cc1CNC1CCN(C)CC1 [TCMDC-134121],34.84%
9,CSC1=NC(=Nc2c(C)cccc2C)C2(CCCCC2)N1c1ccccc1Cl [TCMDC-124143],13.06%
10,CCCN1CCN(c2cc(NCC)c3c4c(onc24)-c2ccccc2C3=O)CC1 [TCMDC-123898],-28.72%
11,O=C(C=Cc1cn(-c2ccccc2)nc1-c1ccccc1)N1CCN(c2ccncc2)CC1 [TCMDC-125256],13.7%
12,CC(=O)N(C)C1CCN(Cc2ccc(-c3cccc(-c4nc5ccc(F)cc5[nH]4)c3)cc2)C1 (stereo not drawn) [TCMDC-133885],25.2%
13,COc1cccc(-c2csc(C(=O)NCC3CCN(Cc4ccc(C(C)C)cc4)C3)c2)c1 (stereo not drawn) [TCMDC-134439],107.3%
14,Cn1nc(C(F)(F)F)c(-c2ccc(Br)cc2)c1NC(=O)Cc1ccccc1F [TCMDC-123792],91.27%
15,CCC(C)Oc1ccc(CCCON2C(N)=NC(N)=NC2(C)C)cc1 (stereo not drawn) [TCMDC-131784],25.06%
16,COc1ccc(N2CCN(CCCOc3ccc(NC(=O)c4cc(Cl)cc(Cl)c4)cc3)CC2)c(OC)c1 [TCMDC-138225],-23.18%
17,CCN1CCC(N(Cc2ccc(-c3ccc(C(F)(F)F)cc3)cc2)C(=O)Cn2c(CCc3cccc(F)c3F)cc(=O)c3cn(C)nc32)CC1 [TCMDC-141156],59.01%
18,COC(=O)C1=C(C)NC2=C(C(=O)CC(c3ccc(OC)c(OC)c3)C2)C1c1cccc(O)c1 (stereo not drawn) [TCMDC-125609],17.77%
19,O=C(c1ccc(OCCn2ccnc2)cc1)N1CCC(c2ccc(Br)cc2)C1 (stereo not drawn) [TCMDC-134837],38.05%
20,Cc1ccc(-c2cc(C(=O)Nc3ccc(S(=O)(=O)N4CC(C)OC(C)C4)cc3)[nH]n2)c(O)c1 (stereo not drawn) [TCMDC-125180],-20.62%
21,COc1ccc(-n2nc(C)c3c2NC(=O)CC3c2ccccc2OCc2ccccc2F)cc1 (stereo not drawn) [TCMDC-124907],2.012%
22,O=C(Nc1ccc(CN2CCOCC2)cc1)c1ccc(-c2cc(Cl)ccc2Cl)o1 [TCMDC-125390],-41.52%
